# Bioassay records deposited in PubChem BioAssay by National Center for Advancing Translational Sciences (NCATS).
# USP1-UAF1 inh – USP1/UAF1 (human) deubiquitinase inhibition; Potency, µM (series often up to 57.1 µM), without a hit: at the top dose activity change, negative = inhibition, usual class: inhibitors; 0.23% of 390,000 active; recombinant USP1/UAF1, Ub-Rhodamine cleavage fluorescence; O94782; note: % is set by controls: 0 for no effect and ±100 for the full control effect; nearly all actives have a fitted effect of over 60% in size
#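 USP1/UAF1 complex at 1 nM was preincubated with compound for 15 min at room temperature, then Ub-Rho substrate (150nM final) was added. Fluorescence (480/540 nm) was read kinetically, 6 reads every 60 seconds.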
# EPAC2 antag – EPAC2 (human) antagonism. AID 720708. Q8WZA2. 0.18% of 360,000 active. Potency, µM (doses to about 114 µM), without a hit: top-dose activity, negative = inhibition, usual class: inhibitors. EPAC2 GEF exchange of Rap1B-BODIPY-GDP, fluorescence; note: % is set by controls: 0 for no effect and ±100 for the full control effect; nearly all actives have a fitted effect of over 45% in size
# EPAC2 agonist – EPAC2 (human) agonism; 0.079% of 360,000 active; Q8WZA2; Potency, µM (titrated, usually from 154 µM), for the others: at the highest dose activation, usual class: activators; EPAC2 activation, biochemical qHTS; response scale: 100% = 6.5 mM cAMP response; note: nearly all actives have a fitted effect of over 50% in size
#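 Each well held 100 nM EPAC2, 250 nM RAP1B-BODIPY-GDP and 50 uM GDP. Fluorescence, read at 5-min intervals to 30 min, was referenced to a 6.5 mM cAMP positive control.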
# EPAC1 agonist – activates human EPAC1 exchange factor; O95398; EPAC1 agonist qHTS, biochemical assay; response scale: 100% = response to 6.5 mM cAMP; Potency, µM (doses to about 154 µM), for inactives: top-dose activation, usual class: activators; 0.073% of 360,000 active; note: nearly all actives have a fitted effect of over 60% in size
#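 Nucleotide exchange by EPAC1 (100 nM) on Rap1B–BODIPY-GDP (250 nM) in the presence of 50 uM GDP is tracked fluorescently at 480/540 nm over 30 min. Signals are normalized to a 6.5 mM cAMP control.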
# BRCA1 expr up – BRCA1 expression activation | 1.1% of 380,000 active | AID 624202 | Potency, µM (series often up to 46.1 µM), inactives show top-dose activation, most hits filed as activators | MCF7-BRCA1-FFLuc reporter, luminescence, 48 h; response scale: scaled: vehicle 0%, 10 µM genistein 100%; note: nearly all actives have a fitted effect of over 80% in size
#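 First, MCF7-BRCA1-FFLuc cells (2000/well) attach for 2 h; next, compounds are pin-added and incubated 48 h at 37 °C; finally, luciferase reagent is added and luminescence read after 15 min.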
# EPAC1 antagonist – blocks human EPAC1 exchange factor; O95398; EPAC1 GEF assay, Rap1b-BODIPY-GDP exchange fluorescence; Potency, µM (titrated, usually from 115 µM), for inactives: top-dose activity change, negative = inhibition, usual class: inhibitors; 0.14% of 360,000 active; AID 720709;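 note: plate controls were vehicle for no effect and positive control for full effect; nearly all actives have a fitted effect of over 50% in size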
# Active calls of the source: *; ? = inconclusive; . = not tested or not shown; ! = repeats disagree; [ ] = dose if it differs, or a comment. In the library only some 1.4% were active in any assay of this set; here they are far more common. Calls come from the whole dose curve; as a rule, active = well fitted curve in the direction sought with a large enough effect; inconclusive = small, poorly fitted or top-dose-only effect, or another doubt; inactive = no such curve, though single readings can be large; an effect the other way counts as inactive or inconclusive. Potency is the fitted concentration of half-maximal effect.
SMILES,USP1-UAF1 inh,EPAC2 antag,EPAC2 agonist,EPAC1 agonist,BRCA1 expr up,EPAC1 antagonist
Cc1ccc(C(=O)NCC(=O)NC23CC4CC(CC(C4)C2)C3)cc1,-4%,1%,1%,-5%,6.3µM*,12%
OC[C@@H]1CN(Cc2cccnc2)C[C@H](n2cnc3c(N4CCN(c5ccccc5)CC4)ncnc32)O1,.,12%,13%,12%,-9%,-15%
C/C(=N\OCC(=O)Nc1ccccc1C(=O)O)c1cccs1,-20%,5%,9%,6%,11µM*,11%
Cc1ccc(NC(=O)CN2C(=O)C3C4C=CC(C4)C3C2=O)cc1 (stereo not given),-6%,21%,11%,1%,-3%,?
Cc1nc2ccc(NC(=O)CCC3CCCC3)cc2s1,?,-9%,10%,3%,11µM*,-23%
O=C1NN(c2cccc(Br)c2)C(=O)/C1=C/c1ccc(-c2cc([N+](=O)[O-])ccc2O)o1,-8%,40µM*,-14%,-6%,-5%,-17%
O=C(NCC1CC1)NC(=O)c1ccccc1F,.,-8%,-5%,-16%,13µM*,-17%
COc1ccc(-c2cc(=O)oc3c(O)c(O)ccc23)cc1,-9%,-16%,2%,1%,-57%,35µM*
O=C(NCc1ccco1)c1ccc(C(=O)NCc2ccco2)cc1,-3%,1%,6%,13%,-8%,0%
O=[N+]([O-])c1ccc(-c2nc(-c3ccncc3)no2)cc1,2%,0%,18%,1%,2.5µM*,15%
CCOC(=O)C1=C(C)N=C2SCCC(=O)N2C1c1ccc(OCc2ccccc2)c(OC)c1 (stereo not given),-15%,.,.,.,.,.
CC1CCc2nc(NC(=O)Cc3cccs3)sc2C1 (stereo not given),-15%,2%,13%,-4%,5.6µM*,-15%
Cc1ccc(Cn2ccc(-c3cnc(-c4ccccc4)s3)n2)cc1,-13%,-7%,13%,?,74%,-19%
COc1cc(/C=C2\SC(=Nc3ccc(Cl)c(C(=O)O)c3)NC2=O)c(Br)c(Br)c1O,18µM*,?,22%,23%,-13%,?
Oc1[nH]c2ccccc2c1N=Nc1ccc(F)cc1,?,102%,-208%,-229%,14%,93%
O=C(NCCCOc1ccc([N+](=O)[O-])cc1Cl)OCc1ccccc1,-20%,-1%,4%,-10%,-22%,-7%
Nn1c(SCC(=O)NC2CCCCC2)nnc1-c1ccco1,-6%,-15%,0%,0%,4%,5%
CC(=C/c1ccco1)/C=N/N1CCN(c2ccccc2)CC1,-5%,1%,3%,1%,-4%[1.84 µM],-3%
COc1ccc(CNc2nc3ccccc3n2C)c(OC)c1,-9%,-4%,9%,4%,?,1%
Cc1ccnc(SCC(=O)c2cc3ccccc3o2)n1,-8%,-27%,9%,13%,8.9µM*,-23%
CC1(C(=O)NS(=O)(=O)c2ccc(F)cc2F)CCN1C(=O)Cc1ccc(Cl)cc1Cl (stereo not given),.,8%,4%,-16%,10%,-17%
CC(C)Sc1nnc(NC(=O)c2ccc3c(c2)OCO3)s1,-2%,6%,0%,-15%,2.5µM*,4%
CC(=O)Nc1ccc(C(=O)CN2C(=O)NC3(CCOc4ccccc43)C2=O)c(F)c1 (stereo not given),-10%,-2%,-4%,7%,-23%,0%
CC(C)Oc1cccc(-c2cc(C(=O)NN3CCOCC3)c3ccccc3n2)c1,0%,-1%,9%,-1%,-3%,2%
CSCCNC(=O)c1ccc(C(C)(C)C)cc1,-13%,1%,-5%,0%,7.1µM*,0%
SMILES,USP1-UAF1 inh,EPAC2 antag,EPAC2 agonist,EPAC1 agonist,BRCA1 expr up,EPAC1 antagonist
COCCCn1c(=NC(=O)c2ccccc2)c(C#N)cc2c(=O)n3cccc(C)c3nc21,-6%,6%,-16%,9%,-6%,12%
CC(=O)Nc1cnc(-c2ccc3c(c2)OCO3)cn1,.,10%,9%,10%,2.8µM*,-6%
Cc1cccc(-c2noc(C3CCCCC3)n2)c1,-6%,-3%,14%,5%,4.5µM*,1%
COc1ccc2oc(C(=O)NCCC(C)C)c(C)c2c1,-2%,-4%,6%,-4%,7.1µM*,-9%
CN(C)c1ccc(-c2ccc3ccccc3n2)cc1,.,.,.,.,-15%,.
O=C(NCCc1ccccc1F)c1cccc2cccnc12,-25%,1%,8%,-2%,2µM*,16%
COc1cccc(NC(=O)c2sc3nc(C)c(C(=O)Nc4ccc(C)cc4C)c(-c4ccccc4Cl)c3c2N)c1,1%,.,.,.,.,.
Cc1ccc(NC(=O)c2cnn(-c3ccccc3)c2C)cc1C,-5%,-19%,25%,-8%,?,?
COc1cccc(C(=O)Nc2ccc(F)cc2F)c1,-6%,11%,3%,-13%,?,3%
COC(=O)[C@@H](NC(=O)Nc1ccc(C(C)=O)cc1)C(C)C,3%,9%,-2%,5%,1%,20%
COCC(=O)Oc1c(Sc2ccccc2[N+](=O)[O-])c(C)nn1C(C)(C)C,-18%,56µM*,-10%,-4%,-38%,-4%
COc1ccc(C2C(C(C)=O)=C(C)N=c3s/c(=C\c4cc(C)n(C)c4C)c(=O)n32)c(OC)c1 (stereo not given),18µM*,54%,?,26%,-38%,-7%
CCOc1ccc(C2C(C#N)=C(N)SC(N)=C2C#N)cc1OCC,32µM*,12%,5%,18%,0%,29%
COc1ccc2cc(CCNC(=O)c3ccco3)c(=O)[nH]c2c1,-20%,17%,6%,-4%,102%,15%
OCc1ccc(N=Nc2ccccc2)cc1,-6%,-12%,4%,-4%,3.2µM*,-13%
NC(=O)C1CC(=O)N(c2ccc(OCc3ccc(Cl)c(Cl)c3)cc2)C1 (stereo not given),-21%,0%,-1%,2%,10µM*,4%
O=C(Cc1ccccc1)Nc1cc2c(cc1Cl)OCCCO2,-5%,-4%,2%,-3%,3.2µM*,2%
O=C(NNC(=O)c1ccccc1Cl)c1ccc2c(c1)OCCO2,-23%,9%,7%,8%,7.1µM*,-16%
O=C(NC1CCCCC1)N1CCc2ccccc21,-26%,-5%,-2%,0%,11µM*,0%
CC1CCc2nc(NC(=O)c3ccco3)sc2C1 (stereo not given),-8%,-2%,2%,0%,?,-13%
CSc1ccccc1OCc1cc(C(=O)N2CCN(C)C(c3ccccc3)C2)no1 (stereo not given),-21%,-4%,4%,6%,8%,5%
